Where a chain is given by its changes, count along the chain named.
B1: CGTA (dsDNA)
DNA 1: GCTATCTAGTGCTCAGTACGCACTGCGTAAGGAAACTTCTGGCAGGACCAGGTCATGAGATCGGAAGAGCACACGTCTGAACTCCAGTCA
DNA 2: TGACTGGAGTTCAGACGTGTGCTCTTCCGATCTCATGACCTGGTCCTGCCAGAAGTTTCCTTACGCAGTGCGTACTGAGCACTAGATAGC
RNA: AAUUUCUACUCUUGUAGAUAGGAAACUUCUGGCAGGACC
B2: CGTC (dsDNA)
DNA 1: B1 DNA 1 with A29C
DNA 2: B1 DNA 2 with T62G
RNA: B1 RNA
B3: CTGA (dsDNA)
DNA 1: B1 DNA 1 with G27T, T28G
DNA 2: B1 DNA 2 with A63C, C64A
RNA: B1 RNA
B4: CGTG (dsDNA)
DNA 1: B1 DNA 1 with A29G
DNA 2: B1 DNA 2 with T62C
RNA: B1 RNA
B5: GCTG (dsDNA)
DNA 1: B1 DNA 1 with C26G, G27C, A29G
DNA 2: B1 DNA 2 with T62C, C64G, G65C
RNA: B1 RNA
B6: CTCC (dsDNA)
DNA 1: B1 DNA 1 with G27T, T28C, A29C
DNA 2: B1 DNA 2 with T62G, A63G, C64A
RNA: B1 RNA
B7: GCTC (dsDNA)
DNA 1: B1 DNA 1 with C26G, G27C, A29C
DNA 2: B1 DNA 2 with T62G, C64G, G65C
RNA: B1 RNA
B8: GATA (dsDNA)
DNA 1: B1 DNA 1 with C26G, G27A
DNA 2: B1 DNA 2 with C64T, G65C
RNA: B1 RNA
B9: GCGA (dsDNA)
DNA 1: B1 DNA 1 with C26G, G27C, T28G
DNA 2: B1 DNA 2 with A63C, C64G, G65C
RNA: B1 RNA
B10: GATG (dsDNA)
DNA 1: B1 DNA 1 with C26G, G27A, A29G
DNA 2: B1 DNA 2 with T62C, C64T, G65C
RNA: B1 RNA
B11: GATT (dsDNA)
DNA 1: B1 DNA 1 with C26G, G27A, A29T
DNA 2: B1 DNA 2 with T62A, C64T, G65C
RNA: B1 RNA
B12: CTCA (dsDNA)
DNA 1: B1 DNA 1 with G27T, T28C
DNA 2: B1 DNA 2 with A63G, C64A
RNA: B1 RNA
B13: GAGA (dsDNA)
DNA 1: B1 DNA 1 with C26G, G27A, T28G
DNA 2: B1 DNA 2 with A63C, C64T, G65C
RNA: B1 RNA
B14: CTAA (dsDNA)
DNA 1: B1 DNA 1 with G27T, T28A
DNA 2: B1 DNA 2 with A63T, C64A
RNA: B1 RNA
B15: GCTA (dsDNA)
DNA 1: B1 DNA 1 with C26G, G27C
DNA 2: B1 DNA 2 with C64G, G65C
RNA: B1 RNA

target: dAsCas12a Ultra (Acidaminococcus sp., UniProt U2UMQ6 1-1307, M537R;F870L;D908A;E993A;D1235A); assay: Spec-seq (native PAGE EMSA with sequencing of bound and unbound); 25 mM Tris-HCl pH 7.4, 150 mM KCl, 5 mM MgCl2, 10% glycerol, 1 mM DTT, 40 ng/uL salmon sperm DNA; 400 nM Cas12a, 480 nM crRNA, 50 nM library, 37 C 1 h; native PAGE at room temperature; high values mean tight binding; conditions: protein: recombinant

Binder | binding signal [lnKA]
B1 | -8.71
B2 | -8.54
B3 | -8.41
B4 | -9
B5 | -7.49
B6 | -8.67
B7 | -6.65
B8 | -8.53
B9 | -8.91
B10 | -8.85
B11 | -8.92
B12 | -8.8
B13 | -8.96
B14 | -8.92
B15 | -6.83

target: dAsCas12a E174R (Acidaminococcus sp., UniProt U2UMQ6 1-1307, E174R;D908A;E993A;D1235A); assay: as above; conditions: protein: recombinant;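 also: relative affinity from the bound to unbound sequence frequency ratio in Spec-seq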

Binder | binding signal [lnKA]
B1 | -8.37
B4 | -8.98
B5 | -7.49
B6 | -8.66
B7 | -6.48
B8 | -6.9
B10 | -8.75
B11 | -8.74
B12 | -8.26
B14 | -8.64
B15 | -5.69

target: dAsCas12a S542R (Acidaminococcus sp., UniProt U2UMQ6 1-1307, S542R;D908A;E993A;D1235A); assay: as above; conditions: protein: recombinant;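 also: relative affinity from the bound to unbound sequence frequency ratio in Spec-seq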

Binder | binding signal [lnKA]
B1 | -8.4
B2 | -8.67
B3 | -8.41
B4 | -8.73
B5 | -7.86
B6 | -4.85
B7 | -7.23
B8 | -8.17
B9 | -8.63
B10 | -8.25
B11 | -8.17
B12 | -6.35
B13 | -8.5
B14 | -8.47
B15 | -7.23

target: d-enCas12a (Acidaminococcus sp., UniProt U2UMQ6 1-1307, E174R;S542R;K548R;D908A;E993A;D1235A); assay: as above; conditions: protein: recombinant

Binder | binding signal [lnKA]
B1 | -2.47
B2 | -2.67
B3 | -5.63
B4 | -4.4
B5 | -5.74
B6 | -0.91
B7 | -4.98
B8 | -3.28
B9 | -5.81
B10 | -4.89
B11 | -5.56
B12 | -1.97
B13 | -5.82
B14 | -5.62
B15 | -4.92

target: d-enCas12a-Ultra (Acidaminococcus sp., UniProt U2UMQ6 1-1307, E174R;S542R;K548R;M537R;F870L;D908A;E993A;D1235A); assay: as above; conditions: protein: recombinant;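 also: relative affinity from the bound to unbound sequence frequency ratio in Spec-seq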

Binder | binding signal [lnKA]
B1 | -0.629
B2 | -0.615
B3 | -3.17
B4 | -1.51
B5 | -2.73
B6 | -0.27
B7 | -1.57
B8 | -1.2
B9 | -3.46
B10 | -2.56
B11 | -3.21
B12 | -0.439
B13 | -3.42
B14 | -3.05
B15 | -1.62

target: dAsCas12a K548R (Acidaminococcus sp., UniProt U2UMQ6 1-1307, K548R;D908A;E993A;D1235A); assay: as above; conditions: protein: recombinant

Binder | binding signal [lnKA]
B2 | -8.4
